VHR inh abs: VHR1 phosphatase inhibitors, primary screen, biochemical, absorbance, uHTS. Dual specificity protein phosphatase 3 (Homo sapiens), P51452. recombinant VHR phosphatase, pNPP absorbance. inhibition, % at 13.3 µM. 290,000 compounds, 0.52% hits; in the data active means inhibition above about 50%
PrPC TRFRET: inhibitors of human cell surface prion protein PrPC, primary screen, cell-based, TR-FRET. TR-FRET read-out. inhibition, % at 13.8 µM. 370,000 compounds, 0.43% hits. AID 720596, 2013; in the data active means inhibition above about 24%; further: 0% = median of the test wells and 100% = reference compound wells
PrP 5UTR inh: inhibition of PrP 5' UTR reporter expression; cell-based PrP 5' UTR mRNA reporter, plate reader; 340,000 compounds, 0.35% hits; inhibition, % (test concentration not listed); in the data active means inhibition above about 52%; further: 0 = median of the neutral control wells
PfHsp40 yeast: rescue of yeast from PfHsp40 toxicity, primary screen, S. cerevisiae, ATP luminescence. S. cerevisiae expressing PfHsp40, growth rescue. growth rescue, % at 12.5 µM. 340,000 compounds, 0.68% hits. AID 504582, 2011; in the data active means growth rescue above about 28%, passing the limit was not always enough;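 further: yeast W303a lacking pdr1 and pdr3 grown in galactose medium; growth measured after three days at 30 °C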
BJeLR lethal: MLPCN primary cell-based screen for lethality selective to Ras in HRASV12 cells. BJeLR (HRASV12) viability, CellTiter-Glo ATP luminescence, 48 h. inhibition, % (concentration not given with the values). 300,000 compounds, 0.17% hits. AID 1554, 2009; in the data active means inhibition above about 50%
MazEF act: activators of E. coli MazEF toxin-antitoxin RNase, primary screen, biochemical, fluorescence, uHTS. Endoribonuclease toxin MazF (Escherichia coli (strain K12)), P0AE70. FAM/BHQ RNA-DNA oligo cleavage fluorescence, 5 h. activation, % at 20 µM. 350,000 compounds, 0.32% hits. AID 504720, 2011; in the data active means activation above about 50%
Target sequence (P0AE70 whole entry, looked up): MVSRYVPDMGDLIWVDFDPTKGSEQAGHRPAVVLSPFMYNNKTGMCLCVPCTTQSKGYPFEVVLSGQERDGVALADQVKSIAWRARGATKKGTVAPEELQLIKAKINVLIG
Numbers without * were called inactive; . = not tested or not shown; + = active, no number. Shown are actives, neighbours in structure and some others; about 2.1% of the full set was active somewhere.

SMILES	VHR inh abs	PrPC TRFRET	PrP 5UTR inh	PfHsp40 yeast	BJeLR lethal	MazEF act
CN(Cc1cn(C)c2ccccc12)C(=S)Nc1cc(F)cc(F)c1	1	-8	1	57*	-5	-6
CC1CCc2c(sc3nc(C(C)(C)C)nc(N4CCN(C(=O)CCl)CC4)c23)C1 (stereo not drawn)	-10	-9	-9	3	85*	1
CCOC(=O)N1CCN(c2c(-c3ccc(C(C)C)cc3)c(=O)c2=O)CC1	20	-10	-1	1	1	-5
Cc1[nH]nc(SCC(=O)N2CCCCCC2)c1[N+](=O)[O-]	1	-8	-21	49*	-16	0
Cc1cccc(NC(=O)COC(=O)c2ccc([N+](=O)[O-])o2)c1C	5	-23	-13	53*	5	3

Compound activity deposited in PubChem BioAssay by several laboratories.
